# Test results from PMC4336329 (PLoS ONE, 2015).
# About 2,200 (0.71%) of roughly 310,000 compounds showed an effect of 50% or more. Effects have a minus sign here. Only a selection was taken, and strong results are over-represented in it overall.
# Molecular target: human ether-à-go-go-related gene (hERG) potassium channel (human, UniProt Q12809)
# Assay: primary screen, population patch clamp on CHO cells stably expressing hERG; higher = less effect of the substance
# human ether-à-go-go-related gene (hERG) potassium channel, sequence (Q12809 whole entry, looked up): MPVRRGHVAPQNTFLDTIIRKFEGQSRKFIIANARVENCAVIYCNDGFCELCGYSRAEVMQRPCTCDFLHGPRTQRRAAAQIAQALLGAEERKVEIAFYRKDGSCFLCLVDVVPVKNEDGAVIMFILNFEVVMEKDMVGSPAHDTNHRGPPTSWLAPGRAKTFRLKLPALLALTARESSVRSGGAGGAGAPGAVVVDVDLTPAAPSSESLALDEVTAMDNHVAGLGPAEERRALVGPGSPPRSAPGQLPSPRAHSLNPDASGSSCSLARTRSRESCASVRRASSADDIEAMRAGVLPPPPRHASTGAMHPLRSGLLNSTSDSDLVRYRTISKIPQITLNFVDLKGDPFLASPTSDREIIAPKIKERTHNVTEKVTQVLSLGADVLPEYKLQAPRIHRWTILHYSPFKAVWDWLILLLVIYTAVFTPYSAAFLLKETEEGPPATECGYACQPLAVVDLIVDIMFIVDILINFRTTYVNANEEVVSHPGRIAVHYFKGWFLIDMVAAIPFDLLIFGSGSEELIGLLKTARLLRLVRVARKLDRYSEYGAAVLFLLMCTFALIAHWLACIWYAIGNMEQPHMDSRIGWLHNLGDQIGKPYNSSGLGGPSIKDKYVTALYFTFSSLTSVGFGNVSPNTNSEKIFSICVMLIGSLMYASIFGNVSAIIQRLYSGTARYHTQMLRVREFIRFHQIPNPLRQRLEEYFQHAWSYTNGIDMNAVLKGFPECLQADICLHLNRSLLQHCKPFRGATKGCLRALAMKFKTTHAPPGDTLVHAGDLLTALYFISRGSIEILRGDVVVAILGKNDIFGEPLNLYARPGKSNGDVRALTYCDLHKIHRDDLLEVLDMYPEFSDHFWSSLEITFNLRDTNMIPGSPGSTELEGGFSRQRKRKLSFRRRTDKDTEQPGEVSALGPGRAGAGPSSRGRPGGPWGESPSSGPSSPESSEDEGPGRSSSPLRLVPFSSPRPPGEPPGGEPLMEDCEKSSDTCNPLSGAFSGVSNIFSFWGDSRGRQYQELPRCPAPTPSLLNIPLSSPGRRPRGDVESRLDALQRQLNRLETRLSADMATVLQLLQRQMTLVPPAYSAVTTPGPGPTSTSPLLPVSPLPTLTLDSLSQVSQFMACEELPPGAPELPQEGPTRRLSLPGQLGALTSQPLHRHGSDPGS
row,SMILES,"hERG current change (%, negative = inhibition) at 1uM [%]"
1,CC1CN(C)C(C)C/C1=N/Oc1ccccc1[N+](=O)[O-].Cl (stereo not shown),2.66
2,O=C(CSc1nnc(-c2cccnc2)n1Cc1ccco1)c1ccc(Cl)cc1,-21.1
3,COc1ccccc1C(=O)Nc1ccnn1C1CCN(Cc2cn(C)c3ccccc23)CC1,-74.9
4,C/C(=N/NC(=O)c1ccc(Br)o1)c1ccc(C)o1,0.861
5,COc1cc([N+](=O)[O-])ccc1NC(=S)NCc1ccccn1,8.38
6,COCCOc1nc2ccccc2nc1C,6.8
7,COc1ccc(-c2nnn(Cc3nc(N)nc(N4CCOCC4)n3)n2)cc1OC,3.65
8,CS(=O)(=O)Nc1ccc(Cc2noc(-c3ccc4[nH]cc(CCN)c4c3)n2)cc1.O,18.4
9,COC(=O)c1sc(Nc2ccccc2)nc1C,13.5
10,Cc1ccc2nc(N3CCN(C(=O)c4ccco4)CC3)sc2c1,-7.42
11,COc1ccc(N=C2SC(C(=O)O)CC(=O)N2Cc2ccc(OC)c(OC)c2)cc1 (stereo not shown),10.8
12,CCN(CC)C(=O)CSc1nc2c(sc(=S)n2CC)c(=O)n1-c1ccccc1,-13.3
13,COc1ccccc1S(=O)(=O)Cc1ccc(C(=O)NCCN2CCCCCC2)o1,9.15
14,COc1ccc(CN2CCN(Cc3ccc(C)cc3)CC2)c(OC)c1.O=C(O)C(=O)O,-18.9
15,Cc1cccc(OCC(O)CN2CCc3ccccc3C2)c1.Cl (stereo not shown),-0.945
16,Cc1ccc(-c2nnn(CC(=O)NCCC3=CCCCC3)n2)cc1,18.4
17,CCOc1cc(S(=O)(=O)N2CCN(CC)CC2)ccc1Cl,6.75
18,O=C(Oc1ccccc1O)c1cccc2ccccc12,6.76
19,Cc1ccc(CSc2ccc3nnc(-c4ccccn4)n3n2)cc1,-36.5
20,Cn1c2ccccc2n2c(=O)c(=O)n(CC(=O)N3CCCc4ccccc43)nc12,-1.27
21,O=C(Nc1cc(C(=O)N2CCOCC2)ccc1N1CCCC1)c1cccs1,-78.2
22,CCC(=O)c1ccc(OCC(O)Cn2nc(C)cc2C)cc1 (stereo not shown),7.89

row,SMILES,"hERG current change (%, negative = inhibition) at 1uM [%]"
1,O=C(Nc1cnccn1)c1ccncc1,-8.03
2,O=c1[nH]c(=O)c2nc3ccccc3nc2[nH]1,2.78
3,COc1ccc(CC2(CO)CCN(Cc3ccncc3)CC2)cc1,7.36
4,CC1CN(CCCOc2ccc([N+](=O)[O-])cc2)CC(C)O1.O=C(O)C(=O)O (stereo not shown),-59.6
5,COc1ccc(/C=N/Nc2ccccc2C(=O)O)cc1Cn1cc([N+](=O)[O-])cn1,6.26
6,Cc1ccc(NC(=S)NC(=O)c2ccc(Br)o2)c(C)c1,13.3
7,CCN(CC)CCSc1nnc2c3cc(C)ccc3n(Cc3ccccc3)c2n1,-81.6
8,Cc1ccc(C)c(/C=C(\C(=O)O)c2ccc(S(=O)(=O)N3CCCCC3)s2)c1,6.97
9,COc1ccc(OC)c(N/C(N)=N/c2nc(C)cc(C)n2)c1,-26.5
10,CC(=O)OC(C(=O)NC1CCCCC1)c1ccccc1 (stereo not shown),9.71
11,CC(=O)Nc1ccc2c(c1)nc(CCN1CCC(C)CC1)n2C,12.4
12,CCN(CC)Cc1cc(NC2=NS(=O)(=O)c3ccccc32)ccc1OC(=O)C(C)C.Cl,5.53
13,CC1CN(S(=O)(=O)c2cccc(C(=O)NCC3COc4ccccc4O3)c2)CC(C)O1 (stereo not shown),0.895
14,CCOC(=O)C1(CCOc2ccccc2)CCN(Cc2ccc(C)s2)CC1,-65.4
15,CC12CCC(C(=Nc3ccc(N=C4C(=O)C5(C)CCC4C5(C)C)cc3)C1=O)C2(C)C,8.42
16,Cl.O=C(CCN1CCN(c2ccccc2F)CC1)c1ccc(Br)cc1,-40
17,O=[N+]([O-])c1cc(NS(=O)(=O)c2ccc(Cl)nc2)ccc1Cl,-0.66
18,CC(C)Oc1ccc(Nc2ncnc3ccccc23)cc1.Cl,3.47
19,O=C(O)C=C(Br)Br,7.58
20,O=C(COC(=O)C1CCCCC1)Nc1ccccc1OC(F)F,12.3
21,CC(C)CCn1c(SCCN2CCOCC2)nc2c1c(=O)[nH]c(=O)n2C,1.89
22,Cc1ccc(CNC(=O)c2ccc(N3CCC4(CC3)CC(c3cccc(Br)c3)=NO4)c(NC(=O)c3cccc(C)c3)c2)cc1,8.49

row,SMILES,"hERG current change (%, negative = inhibition) at 1uM [%]"
1,CNC(=S)NNC(=O)c1ccccc1Br,15.2
2,OCC1(Cc2ccccc2F)CCCN(CCc2ccccc2)C1 (stereo not shown),-30.5
3,COc1ccc2c(c1OC)C(=O)OC2C1c2c(cc3c(c2OC)OCO3)CCN1C.Cl (stereo not shown),9.06
4,COc1ccc(N2CCN(CC(=O)Nc3ccc(SC(F)F)cc3)CC2)cc1,-35.8
5,CCCCN(C)C1=Nc2cccc3cccc1c23,-54.9
6,Cc1cccc(C)c1NC(=S)NN(Cc1ccccc1)c1ccccc1,10.3
7,O=C(CCS(=O)(=O)c1ccc2c(c1)NC(=O)CS2)NCCc1ccc(Cl)cc1,10
8,CCCCNC(=S)NNC(=O)c1cc(C2CC2)nc2ccccc12,13.2
9,COC(=O)c1ccc(OCC(O)CN(CC(C)C)CC(C)C)cc1 (stereo not shown),6.51
10,O=C(COc1ccc2ccccc2c1)N1CCN(Cc2ccncc2)CC1.O=C(O)C(=O)O,-14.8
11,Cc1ccccc1OCc1n(CC(=O)OC2CC(C)CCC2C(C)C)c2ccccc2[n+]1C.[Cl-] (stereo not shown),-1.86
12,CCOc1ccc(CN(C)CCc2ccccn2)cc1.O=C(O)C(=O)O,-58.8
13,COc1ccc(CCNC(=O)c2c(C)nc3ccccn23)cc1OC,-9.75
14,OCCC1CN(Cc2cccn2-c2nccs2)CCN1CCc1ccccc1 (stereo not shown),-57.1
15,COc1ccc(N2CCN(CCC(N)=O)CC2)cc1,14.6
16,Cc1ccc(C(=O)N/C(=C\c2cccs2)C(=O)NCCCn2ccnc2)cc1,-66
17,O=C(/C=C/c1cn(-c2ccccc2)nc1-c1cccc(Cl)c1)N1CCN(c2ccccn2)CC1,11
18,CCC(CC)C(=O)NCCc1ccc(F)cc1,10.2
19,CCOCCCn1c(=NC(=O)c2cccnc2)c(C(=O)OCC)cc2c(=O)n3ccccc3nc21,-67.8
20,Cl.c1ccc(CNc2nc(NCc3ccccc3)c3ccccc3n2)cc1,16.8
21,Cn1cnc([N+](=O)[O-])c1Cl,11
22,O=C(CN1CCN(Cc2ccccc2F)CC1)Nc1ccccc1Cl,8.26

row,SMILES,"hERG current change (%, negative = inhibition) at 1uM [%]"
1,O=C(CN1CCN(S(=O)(=O)c2ccc(Br)cc2)CC1)N/N=C/c1cccnc1,-1.72
2,Cc1cc([N+](=O)[O-])ccc1NC(=O)CN1CCN(Cc2ccccc2)CC1,-73.7
3,O=C(NCCNC(=O)c1cccnc1)c1ccc(Br)cc1,29.6
4,Fc1ccccc1NC(=S)N1CCN(C/C=C/c2ccccc2)CC1,7.89
5,CCCCN(C)C(=O)c1nc2ccccn2c1CN1CCN(C/C=C/c2ccccc2)CC1,-80.8
6,O=C(NCc1ccncc1)C(=O)NCC(c1ccco1)N1CCN(c2ccccc2)CC1 (stereo not shown),3.03
7,CC(C)C(=O)NC(NC(=S)Nc1ccc(S(N)(=O)=O)cc1)C(Cl)(Cl)Cl (stereo not shown),12.7
8,Fc1ccc(CSc2ccc3nnc(-c4cccnc4)n3n2)cc1,-31.8
9,Cc1ccc(OCC(=O)NC(=S)Nc2ccc(Br)c(C)n2)cc1,5.89
10,O=C(Nc1ccnn1C1CCN(C2CCCC2)CC1)c1ccccc1,13.3
11,c1ccc(-n2nnnc2-n2ccnc2)cc1,2.97
12,COc1ccccc1/C=C/CN1CCCC(CO)(CCc2ccccc2)C1 (stereo not shown),-31.4
13,C=CCn1c(COc2ccc(Cl)cc2)nnc1SCC(=O)N/N=C/c1cccc(O)c1,4.13
14,COc1ccc(CCC(=O)Nc2nc3ccccc3[nH]2)cc1OC,-51.1
15,O=[N+]([O-])c1ccc(CN2CCN(Cc3c[nH]c4ccccc34)CC2)cc1,-73.7
16,Cc1cc(-c2ccccc2)cc(-c2ccccc2)[n+]1CCc1ccccc1.[O-][Cl+3]([O-])([O-])[O-],-78.4
17,N=c1c(C(=O)NC2CCCC2)cc2c(=O)n3ccccc3nc2n1C1CCCC1,-89.1
18,COc1ccc(C(=O)C(Sc2nnc(C)c(=O)[nH]2)c2ccc(OC)cc2)cc1 (stereo not shown),1.35
19,O=C(NCCCn1ccnc1)/C(=C\c1ccccc1Cl)NC(=O)c1ccccc1,6.1
20,CCCCCn1c(CN2CCN(Cc3ccccc3)CC2)nc2c1c(=O)[nH]c(=O)n2C,-72.5
21,Fc1cccc(CN2CCN(Cc3nc(CCc4ccccc4)no3)CC2)c1,3.49
22,CCS(=O)(=O)c1ccc(O)c(NC(=O)COc2ccccc2)c1,12.6
